From PubChem
This is a sample that favours compounds with a hit; in the whole collection about 2.4% have one here.
FEN1 inhibitor: qHTS Assay for the Inhibitors of Human Flap endonuclease 1 (FEN1). P39748. Recombinant FEN1 flap cleavage, fluorescence, 15 min. Potency, µM (top dose mostly 114 µM), for the others: at the top dose activity change, negative = inhibition, most hits filed as inhibitors. 390,000 tested, 0.35% active. AID 588795, 2011; further: on the % scale 0 is the no-effect control and ±100 the full control effect; nearly all actives have a fitted effect of over 65% in size
Target sequence (P39748 whole entry, looked up): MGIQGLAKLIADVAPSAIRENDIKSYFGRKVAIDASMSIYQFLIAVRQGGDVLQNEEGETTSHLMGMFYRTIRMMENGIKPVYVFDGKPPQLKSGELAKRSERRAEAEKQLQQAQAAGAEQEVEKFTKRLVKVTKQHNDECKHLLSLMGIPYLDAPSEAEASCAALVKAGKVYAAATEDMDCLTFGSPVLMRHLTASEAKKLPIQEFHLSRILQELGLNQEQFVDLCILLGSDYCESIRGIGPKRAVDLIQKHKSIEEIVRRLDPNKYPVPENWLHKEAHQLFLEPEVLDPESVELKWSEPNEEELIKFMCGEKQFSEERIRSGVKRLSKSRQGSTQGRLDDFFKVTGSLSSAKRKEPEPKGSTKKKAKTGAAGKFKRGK
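Concentration–response screening of FEN1 (10 nM): 15 min compound preincubation at room temperature, reaction started with 50 nM substrate and read at 0 and 15 min. Corrected, normalized data were fitted by a four-parameter Hill equation.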
WRN inhibitor: qHTS for Inhibitors of WRN Helicase; Bifunctional 3'-5' exonuclease/ATP-dependent helicase WRN (Homo sapiens), Q14191; WRN helicase unwinding, fluorescent forked duplex, kinetic; Potency, µM (series often up to 114 µM), without a hit: at the top dose activity change, negative = inhibition, hits mostly inhibitors; 360,000 tested, 0.46% active; AID 651768, 2012; further: on the % scale 0 is the no-effect control and ±100 the full control effect; nearly all actives have a fitted effect of over 55% in size
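Enzyme (20 nM final) and test compound sit together 15 min at room temperature before substrate addition. Substrate is a single-forked duplex oligonucleotide (100 nM) labelled with fluorophore and quencher, with 2 mM ATP; helicase unwinding raises red fluorescence, read kinetically.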
Pol beta inh: qHTS Assay for Inhibitors of DNA Polymerase Beta | 340,000 tested, 1.3% active | AID 485314, 2010 | P06746 | Potency, µM (top dose mostly 114 µM), without a hit: at the highest dose activity change, negative = inhibition, most hits filed as inhibitors | Pol beta primer extension/strand displacement, fluorescence kinetic; further: on the % scale 0 is the no-effect control and ±100 the full control effect
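Pol beta (10 nM) was preincubated with compound for 15 min at room temperature. The reaction was then started with 50 nM substrate and read immediately and after a further 10 min at room temperature.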
POLK inh: qHTS for Inhibitors of Polymerase Kappa. Potency, µM (top dose mostly 107 µM), without a hit: top-dose activity, negative = inhibition, hits mostly inhibitors. 400,000 tested, 0.53% active. purified Pol kappa, fluorescent DNA synthesis assay, 10 min; further: on the % scale 0 is the no-effect control and ±100 the full control effect
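Enzyme at 10 nM met test compounds for 15 min at room temperature. Substrate addition (50 nM final) began the reaction, which was monitored by fluorescence at 0 and 10 min.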
Pol eta inh: qHTS for Inhibitors of Polymerase Eta; DNA polymerase eta (Homo sapiens), Q9Y253; recombinant Pol eta, fluorescent DNA replication assay; Potency, µM (doses to about 114 µM), without a hit: at the top dose activity change, negative = inhibition, actives largely listed as inhibitors; 390,000 tested, 1.2% active; further: on the % scale 0 is the no-effect control and ±100 the full control effect
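Pol eta (10 nM) was preincubated with compounds for 15 min at room temperature, after which fluorescent replication substrate (50 nM final) was added to start the reaction. Fluorescence was read kinetically at 0 and 10 min.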
POLI inh: qHTS for Inhibitors of Polymerase Iota. DNA polymerase iota (Homo sapiens), Q9UNA4. Pol iota fluorescent replication assay, 10 min. Potency, µM (highest dose often 115 µM), without a hit: at the top dose activity, negative = inhibition, most hits filed as inhibitors. 390,000 tested, 1% active. AID 588590, 2011
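Pol iota at 10 nM preincubated 15 min with compounds at room temperature; reaction started with fluorescent substrate, 50 nM final. Fluorescence read kinetically at 0 and 10 min; buffer-only wells as negative control.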
Active calls of the source: *; ? = inconclusive; nt = no result shown; ! = repeats disagree; [ ] = another dose, or the depositor's remark. The call rests on the fitted dose curve; in most records, active means well fitted curve in the direction sought with a large enough effect; inconclusive means small, poorly fitted or top-dose-only effect, or another doubt; inactive means no such curve, though single readings can be large; an effect the other way counts as inactive or inconclusive. Potency means the concentration at half of the fitted maximal effect.

SMILES | FEN1 inhibitor | WRN inhibitor | Pol beta inh | POLK inh | Pol eta inh | POLI inh
CS(=O)(=O)c1ccc(C(=O)OCC(=O)NCc2cccs2)cc1[N+](=O)[O-] | 0% | -8%[11.6 µM] | nt | -12% | 45µM* | ?
Cc1cccc(N2CCN(C(=O)C3CCCN(S(=O)(=O)c4ccc(Br)s4)C3)CC2)c1C (stereo not given) | 12% | nt | -28% | 0% | -12% | 29%
Nc1nn(-c2ccccc2)nc1C(=O)OCc1ccccc1Br | -20% | nt | 24% | 6% | -1% | 11%
CCOc1cc(/C=C2/C(=N)N3N=C(CC)SC3=NC2=O)ccc1OC(=O)c1ccco1 | 3% | ? | -8% | -11% | -4% | ?
CSc1nc(SCC(N)=O)c2c3c(sc2n1)CN(C)CC3 | 50µM* | ? | ? | -6% | ? | ?
O=c1nc(/C=C/c2cc([N+](=O)[O-])ccc2Cl)cc(C(F)(F)F)[nH]1 | 4% | -26%[57.1 µM] | 6% | 12% | 22µM* | ?
COc1cc(/C=C(\C#N)c2nc3ccc(C)cc3[nH]2)ccc1OC(C)C | 10% | nt | -25% | -18% | -5% | 1%
N#C/C(=C(/O)CSc1nnc(Cc2cccs2)n1C1CCCCC1)c1nc2ccccc2[nH]1 | -5% | 4%[11.6 µM] | 18µM* | ? | 25µM* | ?
O=C(O)CCc1ccc(-c2ccc(Br)cc2)n1Cc1ccco1 | 0% | -12%[57.1 µM] | ? | -38% | 56µM* | 50µM*
Cc1nc2ccc([N+](=O)[O-])cc2c(=O)n1Cc1cccc(Br)c1 | -21% | 6% | 79µM* | -10% | -3% | 20%
O=C1CS(=O)(=O)C2(C(=O)N(Cc3cccc(F)c3)c3ccccc32)N1c1ccccc1 (stereo not given) | 0% | nt | -1% | -5% | -2% | -4%
NC(=O)c1ccc(N=C2C(=O)Nc3ccc([N+](=O)[O-])cc32)cc1 | ? | 4% | ? | -9% | 20µM* | ?
O=C(/C=C/c1ccco1)NCCc1ccc(F)cc1 | -1% | -23% | 25µM* | -40% | ? | 20µM*
Cc1cccc(N2CCN(C(=O)C3CCCN(S(=O)(=O)c4cccc5nsnc45)C3)CC2)c1C (stereo not given) | -11% | nt | 10% | 0% | -15% | 8%
NC(=O)[C@@H]1CCNc2c(I)cc([N+](=O)[O-])cc2C(=O)N[C@@H](CO)C(=O)N[C@@H](Cc2ccc(O)cc2)C(=O)N1 | nt | nt | 3% | nt | nt | nt
Oc1ccc2ccccc2c1/C=N/c1nc2c(s1)CCCC2 | -23% | -19% | 1% | 1% | 5% | ?
COc1cccc(/C=C(/C#N)c2ccc(Cl)cc2)c1OCc1cccc(C(=O)O)c1 | -3% | -5% | ? | -5% | -1% | 57%
Cn1nnnc1SCC1=C(C(=O)O)N2C(=O)C(NC(=O)C(OC=O)c3ccccc3)C2SC1 (stereo not given) | nt | nt | nt | 22µM* | nt | nt
C/C(CC(C)C)=N\Nc1ccc(S(N)(=O)=O)cc1[N+](=O)[O-] | -16% | -6% | 24% | -8% | -17% | 36%
N#Cc1ccc(/C=N/NC(=S)Nc2ccc(S(=O)(=O)N3CCOCC3)cc2)cc1 | -3% | -11% | -2% | -2% | -17% | 23%
CC(=O)c1ccc(S(=O)(=O)Nc2ccc(-c3ccc(N4CCCCC4)nn3)cc2)cc1 | -1% | nt | ? | -15%[60.1 µM] | 79µM* | ?
O=C(C[n+]1csc2ccccc21)c1ccc(O)c(O)c1 | 50µM* | nt | nt | 25µM* | nt | 14µM*
COc1ccc2c(c1)c1c(c(=O)n(Cc3ccccc3)c(=O)n1CC(=O)Nc1ccccc1OC)n2C | 0% | nt | -2% | -6% | -11% | 25%
O=C(/C=C/c1ccc([N+](=O)[O-])cc1)/C=C/c1ccco1 | nt | nt | 10µM* | nt | nt | nt
CCCCOc1ccc(C2C(=O)N(C3CCCCC3)CC(=O)N2C2CCCCC2)cc1 (stereo not given) | 22% | nt | 16% | -2%[60.1 µM] | -9% | 13%
SMILES | FEN1 inhibitor | WRN inhibitor | Pol beta inh | POLK inh | Pol eta inh | POLI inh
Cc1cc2c(c(=O)o1)C(c1ccc([N+](=O)[O-])o1)C(C#N)=C(N)O2 (stereo not given) | ? | ? | ? | 79µM* | -3% | 20µM*
CCn1c(CSc2nc3ccccc3s2)nnc1SCC(=O)c1ccc(Cl)cc1 | 2% | 79µM* | 11% | -17% | -17% | -6%
O=C(COc1ccc(-c2ccccc2)cc1)NNC(=O)Nc1ccc(F)cc1F | 2% | -16% | 8.9µM* | -2% | ? | 12%
CO[C@@]1(NC(=O)CSCC#N)C(=O)N2C(C(=O)O)=C(CSc3nnnn3C)CSC21 (stereo not given in full) | nt | nt | nt | -4%[60.1 µM] | nt | nt
C=CCOc1c(Br)cc(/C=C2/C(=O)ON=C2C)cc1OC | 16% | -16%[11.6 µM] | 0% | -3% | -12% | 89µM*
COc1ccc(-c2ccc(SCC(=O)NCc3ccco3)nn2)cc1OC | -19% | -31% | 8% | ? | ? | -37%
O=C(Nc1ccc(-c2nc3cc(NC(=O)c4cccs4)ccc3o2)cc1)c1cccs1 | 4% | 7% | 6% | -6% | -18% | 15%
CC(=O)N1CCN(C(=O)CCc2nc3sc4c(c3c(=O)[nH]2)CCCC4)CC1 | 14% | 3% | 29% | -14% | -16% | -8%
CCC(C)NC(=O)c1ccc2nc(Cc3ccccc3)oc2c1 (stereo not given) | -3% | nt | 0% | -14%[60.1 µM] | 5% | 41%
Cc1cc(NC(=O)CSc2sc3c(O)cc(=O)[nH]c3c2C#N)ccc1Br | ? | -7%[11.6 µM] | ? | ? | 28µM* | 56µM*
COC(=O)CCCC1=CC2=CC(=O)C(C)(OC(=O)CCc3ccccc3)C(=O)C2=CO1 (stereo not given) | ? | ? | 56µM* | ? | ? | ?
COc1cccc(NC(=O)c2cc(-c3ccc(C)o3)nc3ccccc23)c1 | -18% | -28% | ? | ? | 79µM* | ?
COc1ccc(S(=O)(=O)N2CN(Cc3ccco3)c3nc4ccccc4nc32)cc1 | -4% | 56µM* | -11% | -9% | 79µM* | ?
CCOC(=O)c1ccc(NC(=O)C2CCN(S(=O)(=O)Cc3ccccc3)CC2)cc1 | 15% | nt | 3% | 0% | -12% | 27%
CN(C)c1ccc(C(=O)OCC(=O)Nc2ccc(S(N)(=O)=O)cc2)cc1 | ? | 45µM* | ? | 50µM* | ? | ?
O=C(O)CCc1ccc(-c2ccc(Br)cc2)o1 | 9% | ? | 28% | ? | -3% | 40µM*
